# An excerpt weighted towards active compounds, which were near 9.2% of everything screened.
# NPC1 promoter act – qHTS Assay for NPC1 Promoter Activators. Huh7 NPC1 promoter luciferase reporter, 24 h. Potency, µM (doses to about 9.22 µM), without a hit: at the top dose activation, hits mostly activators. hit rate 2.4% among 320,000. AID 485313, 2010; also: % of control where 0% means no effect; nearly all actives have a fitted effect of over 60% in size
#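 Compounds in DMSO were transferred onto Huh7 NPC1-luciferase reporter cells pre-incubated 2 h; after 24 h at 37 °C, Amplite reagent was dispensed and luminescence recorded 10 min later.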
# ELG1 repair inh – qHTS screen for small molecules that inhibit ELG1-dependent DNA repair in human embryonic kidney (HEK293T) cells expressing luciferase-tagged ELG1 | HEK293T ELG1-luciferase reporter, luminescence, 16 h; DNA damage induced by 5-fluorouridine | Potency, µM (top dose mostly 46.1 µM), inactives show top-dose activity change, negative = inhibition, usual class: inhibitors | hit rate 2.3% among 330,000; also: % is scaled to controls: 0 for no effect and ±100 for the full control effect; nearly all actives have a fitted effect of over 55% in size
#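 HEK293T cells expressing luciferase-tagged ELG1 (2,000/well) received 5-Fluorouridine plus compound or DMSO for 16 hr at 37 °C. Luciferase was read by ONE-Glo luminescence after 30 min at room temperature.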
# ELG1 genotoxic – qHTS screen for small molecules that induce genotoxicity in human embryonic kidney (HEK293T) cells expressing luciferase-tagged ELG1; HEK293T ELG1-luciferase reporter, luminescence, 16 h; Potency, µM (series often up to 46 µM), without a hit: at the highest dose activity change, positive = activation, most hits filed as activators; hit rate 1.3% among 330,000; also: % of control where 0% means no effect; nearly all actives have a fitted effect of over 60% in size
#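 Luminescence read-out: rising ELG1-luciferase signal, reflecting elevated ELG1 protein under genetic stress, flags genotoxic compounds. Cells were treated for 16 hr at 37 °C before ONE-Glo detection.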
# FLuc modulator – qHTS profiling assay for firefly luciferase inhibitor/activator using purifed enzyme and Km concentrations of substrates (counterscreen for miR-21 project) | Potency, µM (highest dose often 57.5 µM), for the others: top-dose activity change, negative = inhibition, usual class: inhibitors | purified FLuc, Km substrates, luminescence inhibition | AID 588342, 2011 | Luciferin 4-monooxygenase (Photinus pyralis), P08659 | hit rate 6.9% among 360,000;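 also: plate controls were vehicle for no effect and reference inhibitor for full effect; nearly all actives have a fitted effect of over 55% in size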
# Target sequence (P08659 whole entry, looked up): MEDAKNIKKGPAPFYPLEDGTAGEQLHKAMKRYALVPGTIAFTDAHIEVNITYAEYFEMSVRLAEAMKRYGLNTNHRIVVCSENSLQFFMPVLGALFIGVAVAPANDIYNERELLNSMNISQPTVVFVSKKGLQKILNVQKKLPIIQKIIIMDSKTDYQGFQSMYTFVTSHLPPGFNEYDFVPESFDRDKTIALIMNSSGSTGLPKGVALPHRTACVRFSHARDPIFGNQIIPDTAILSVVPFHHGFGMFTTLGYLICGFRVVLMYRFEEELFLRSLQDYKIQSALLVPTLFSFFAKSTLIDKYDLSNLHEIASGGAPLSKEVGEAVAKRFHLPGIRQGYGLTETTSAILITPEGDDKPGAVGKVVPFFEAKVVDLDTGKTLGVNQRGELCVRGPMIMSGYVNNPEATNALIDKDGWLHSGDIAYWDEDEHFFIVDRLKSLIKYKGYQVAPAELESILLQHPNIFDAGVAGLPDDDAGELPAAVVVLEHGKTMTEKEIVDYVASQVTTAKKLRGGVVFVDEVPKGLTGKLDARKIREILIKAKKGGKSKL
#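 Purified P. pyralis luciferase, 10 nM final, with Km-level 10 uM D-luciferin and 10 uM ATP in 50 mM Tris acetate pH 7.5, 10 mM Mg acetate, 0.01% Tween-20, 0.05% BSA; 6-point qHTS titration about 60 µM downward; luminescence read.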
# Rab9 prom act – qHTS Assay for Rab9 Promoter Activators; Huh7 Rab9 promoter-luciferase reporter, luminescence, 24 h; Potency, µM (series often up to 9.22 µM), without a hit: at the top dose activation, negative = inhibition, hits mostly activators; hit rate 2.8% among 320,000; AID 485297, 2010; also: % of control where 0% means no effect; nearly all actives have a fitted effect of over 60% in size
#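 Luciferase signal after 10 min detection reagent at ambient indicates Rab9 promoter upregulation; stably transfected Huh7 cells were treated 24 h with compound in DMSO at 37 °C, 5% CO2.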
# SMN2 splice enh – qHTS Assay for Enhancers of SMN2 Splice Variant Expression | AID 1458, 2008 | Potency, µM (highest dose often 46.1 µM), without a hit: at the highest dose activity change, positive = activation, actives largely listed as activators | HEK293 SMN2-luciferase splicing reporter, luminescence, 30-36 h | hit rate 2.8% among 210,000; also: % of control where 0% means no effect; nearly all actives have a fitted effect of over 55% in size
#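 qHTS luciferase splicing reporter: luminescence rises when SMN2 exon 7 is included in transfected HEK293 cells. Compound exposure lasted 30-36 h at 37C, with 4.5 mM final sodium butyrate as control, followed by a ONE-Glo read.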
# * = called active by the depositor; ? = inconclusive; · = no result given; [ ] = dose if it differs, or a comment. Calls follow the shape of the dose curve; as a rule, active = well fitted curve in the direction sought with a large enough effect; inconclusive = small, poorly fitted or top-dose-only effect, or another doubt; inactive = no such curve, though single readings can be large; an effect the other way counts as inactive or inconclusive. Potency is read from the fitted curve at half-maximal effect.
SMILES,NPC1 promoter act,ELG1 repair inh,ELG1 genotoxic,FLuc modulator,Rab9 prom act,SMN2 splice enh
CC(=O)C1=C(C)NC(=S)NC1c1cc([N+](=O)[O-])ccc1O (stereo not given),-1%,2%,-2%,-3%,-6%,·
COc1ccc(-c2cc(N)n(S(=O)(=O)c3c(F)c(F)c(F)c(F)c3F)n2)cc1OC,-23%,23µM*,13%,?,-35%,-87%
Cc1cccc(/C(N)=N/OC(=O)Cc2cccc3ccccc23)c1,0%,-3%,-3%,0%,2%,8%
CCOC(=O)C1=C(C)Nc2ccccc2N=C1NC(=O)C1CCN(C(=O)c2ccccc2C)CC1,·,?,-4%,·,·,·
COc1cccc(NC(=O)C(=O)NCCCN2CCCC2=O)c1,?,?,?,19µM*,28%,·
Oc1c(C=Nc2ccccc2)sc2ccccc12,-4%,4%,2%,3%,-4%,·
CCc1nn(C(CC)C(=O)NCc2cccc(OC)c2OC)c(=O)c2cc3occc3n12 (stereo not given),-3%,?,-2%,3%,-5%,·
N#CCCN1CCCc2cc(N=Nc3ccc(C(F)(F)F)cc3)ccc21,?,?,11%,13µM*,?,·
O=C(Nc1ccc2ccccc2c1)c1cc(F)c(F)cc1Cl,2µM*,?,?,3.4µM*,?,·
Cc1ccc(NC(=O)CSCc2cc(=O)c3ccccc3[nH]2)c(C)c1,·,·,·,0%,·,·
O=C(Nc1ccc2c(c1)OCCO2)c1ccc2nccnc2c1,1µM*,?,?,3µM*,0.79µM*,?
CCN(CC)C(=O)c1cc2c(=O)c3cc(Cl)ccc3oc2nc1C,0%,0%,7%,?,1%[1.84 µM],11%
CCOC(=O)c1ccccc1NC(=O)COC(=O)CCC1CCCC1,-3%,17%,3%,-2%,0%,·
Nc1ccc2nc(-c3ccccn3)[nH]c2c1,?,?,11%,13µM*,?,16µM*
Nc1nnc2c(n1)[nH]c1ccccc12,·,·,·,-4%,·,-11%
Cc1[nH]n(C(N)=S)c(=O)c1N=Nc1ccc([N+](=O)[O-])cc1Cl,?,0%,1%,9.5µM*,30%,·
O=C(CSc1nnc(-c2ccncc2)n1Cc1ccco1)OC1CCCCC1,-3%,4%,-6%,4%,3%,24%
COc1cc(Cl)ccc1OCc1cc(C(=O)N2CCC(N(C)C)C2)no1 (stereo not given),1%,15%,4%,-17%,-3%,·
COc1ccc(C(CC(=O)NCc2ccc(Cl)cc2)N2Cc3ccccc3C2=O)cc1OC (stereo not given),·,·,·,-1%,·,·
COc1cc(/C=N/Nc2ccc(C(=O)O)cc2)ccc1O,?,?,?,1.9µM*,?,?
Cc1ccc(-c2nc(CCNC(=O)C(=O)Nc3ccc(C)c(C)c3)cs2)cc1,·,·,·,1%,·,·
O=C(c1ccco1)n1nc(-c2ccco2)nc1SCc1ccccc1,-5%,?,?,-9%,?,8%
COc1ccc(NC(=O)c2ccc(Cl)nc2)cc1S(=O)(=O)N1CCCCC1,-3%,23µM*,-15%,2%,-8%,-25%
COc1ccc(O)c(/C=N/NC(=O)CN2CCS(=O)(=O)CC2)c1,-1%,0%,0%,0%,0%,·
Cc1cccc(CNC(=O)c2ccc(Cn3c(=O)c4cccn4c4cccnc43)cc2)c1,·,·,·,-7%,·,·
SMILES,NPC1 promoter act,ELG1 repair inh,ELG1 genotoxic,FLuc modulator,Rab9 prom act,SMN2 splice enh
c1ccc(CSc2ccc(-c3ccc4c(c3)OCO4)nn2)cc1,3.5µM*,?,?,2.7µM*,3.2µM*,18µM*
COc1ccc(/C=N/NC(=O)CC(=O)NC2CCCCC2)cc1,-2%,-5%,1%,-11%,3%,11%
Oc1oc(-c2ccccc2Br)nc1C=Nc1ccc(Br)cn1,1%,2%,6%,-18%,3%,-11%
CCN(CC)c1ccc(NC(=O)CCc2c(C)nc3ncnn3c2C)c(C)c1,·,·,·,-5%,·,-5%
O=C(Cn1c(-c2cccs2)cc2ccccc21)NCCCN1CCN(c2cccc(Cl)c2)CC1,·,·,·,1%,·,·
CCOCc1nnc(NC(=O)c2ccc(OC)cc2)s1,27%,?,15%,-27%,9%,18µM*
Cn1c(N/N=C/c2c[nH]c3ccccc23)nc2ccccc21,?,?,7%,1.5µM*,?,-109%
CC1CCCCC12NC(=O)N(CC(=O)Nc1ccc3[nH]c(=O)[nH]c3c1)C2=O (stereo not given),-3%,?,-2%,3%,-4%,·
O=C(NP(=O)(N1CCOCC1)N1CCOCC1)C1=C(N2CCOCC2)/C(=C\c2ccccc2)CC1,0%,8%,4%,-20%,-2%,5%
CC(C)Cn1c(SCC(=O)N2CCc3ccccc3C2)nc2cc(Cl)ccc2c1=O,-2%,18µM*,-10%,2%,-1%,-38%
COc1ccccc1NC(=S)N1CCC(c2nc3cc(C)c(C)cc3[nH]2)CC1,4%,-1%,6%,13µM*,22%,-1%
CCCOC(=O)c1ccc(NC(=O)C2CCCO2)cc1 (stereo not given),?,?,?,?,4µM*,?
Cc1cccc(N2CCN(C(=O)c3ccc4nc(N5CCC(C)CC5)sc4c3)CC2)c1C,·,·,·,?,·,13%
O=C1/C(=C\c2ccccc2)SC(=S)N1CCC(=O)N1CCCCC1CCO (stereo not given),-8%,-3%,-5%,17µM*,0%,·
CN1C(=O)/C(=C/c2ccc3c(c2)OCO3)N=C1c1ccccc1,0%,-5%,-2%,4.8µM*,-2%,8%
CCN(C(=O)C1CCCN(c2ncnc3c2nc2n3CCCCC2)C1)c1cccc(Cl)c1 (stereo not given),-4%,21µM*,-9%,2%,-7%,·

# Assay outcomes from PubChem BioAssay.
